The values below come from PubChem BioAssay (NCI).

Several values for one entry are separate records, joined by “and”; a condition that tells them apart may be missing. Equal values may be shown once. About 83,000 compounds went through this panel and 20% of them were active in at least one assay; those are over-represented in the sample as a whole.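 The endpoint reported here, percent growth, reads 100 for growth as untreated, 0 for no net growth and -100 for all cells dead.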 Unmarked numbers belong to inactive results. Activity calls are given as the source filed them. Rule for the calls: active = growth percent below 10; inactive = the rest.

In the assay the test system is HL-60(TB) leukemia. The assay is described as follows: NCI-60 one-dose screen, 48 h (100 = growth as untreated, 0 = no growth, -100 = all killed). The settings on record: 10 µM unless noted.
Regarding `Cc1cc(N)c2ccccc2[n+]1CCCCCCCCCC[n+]1c(C)cc(N)c2ccccc21`, the growth was -65% (active) and -69.4% (active).

Consider `Cc1n[nH]c(C)c1N=Nc1cccc2c1C(=O)c1ccccc1C2=O`, for which the growth is 96.3%.

With `CCOC(=O)c1cc(-c2cccnc2)nc2c(Cl)cc(Cl)cc12`, the growth was 108%.

As to `NC1=NN(c2ccccc2)C(=O)/C1=C/c1ccc(Cl)cc1`, the growth is 104%.

For the compound `COc1ccc(C2C3=C(COC3=O)N(CCO)c3cc(OC)c(OC)cc32)cc1` (stereo not given), the growth is 89%.

As to `O=C1c2ccccc2C(=O)N1/N=C/c1ccc2c(c1)OCO2`, the growth is 88.1%.

On to `COc1cc(-c2csc(NC(=O)Nc3cccc(C(F)(F)F)c3)n2)cc(OC)c1OC`, for which the growth is 44.6%.

As for `Oc1ccc(CN(Cc2ccc(C(F)(F)F)cc2)Cc2ccc(O)c3ncccc23)c2cccnc12`, the growth was -11% (active).

Regarding `Cc1ccc2c(ccc3c[n+]4c5ccccc5ccc4n32)c1`, the growth is 2.59% (active).

With `N=C1C(c2nc(-c3ccc(Br)cc3)cs2)=C(O)CN1CC1CCCO1` (stereo not given), the growth was 98.3%.

As to `Cn1ccc2c(c1=O)C(=O)c1nccc3c1c-2nc1ccccc13`, the growth is -67.4% (active).

For the compound `COC(=O)/C=C/c1cc(O)c2oc(-c3ccc(O)c(O)c3)c(C(=O)OC)c2c1`, the growth was 6.46% (active).

With `CN1CCN(CCCOc2cccc3nc(Nc4ccc(Cl)c(C(F)(F)F)c4)ccc23)CC1`, the growth was 82.3%.

In the case of `CCCCCCCCOC(=O)c1ccc(O)c(OC)c1`, the growth was 30.9%.

`Cn1cc(-c2ccc3nc(-c4ccc(CC(=O)ONc5cc(C(C)(C)C)on5)cc4)cnc3c2)cn1`: the growth is 29%.

For `C[C@@H](CO)[C@@H]1CCC=C2CC[C@]3(C)[C@H](CC[C@@H]4[C@@]5(C)CCCNC(C)(C)[C@@H]5CC[C@]43C)[C@H]21`, the growth is -6.22% (active).

On to `O=C1C(=O)c2ccccc2C(O)=C1CC=C(Cl)Cl`, for which the growth is 31.3% and 44.6%.

In the case of `COc1ccc(NC(=O)c2cc3ccccc3nc2Nc2cc(OC)c(OC)c(OC)c2)cc1`, the growth was 67.3%.

Turning to `O=C(Nc1cc(C(F)(F)F)cc(C(F)(F)F)c1)c1cc(Cl)ccc1O`, the growth was -24.6% (active) and -49% (active).

With `COc1ccc2c(c1)C(=O)/C(=C/c1ccccn1)CC2`, the growth is 75.5%.

As for `CCOC(=O)c1c(SC)nn(-c2cc(=O)[nH]c3ccc(Br)cc23)c1N`, the growth was 103%.

Take `COc1ccc(COC(C)=O)cc1`: the growth was 112%.

For `O=C(Nc1ccc(-n2cc(-c3ccncc3)c(-c3ccc(Cl)c(O)c3)n2)cc1)c1cc(C(F)(F)F)cc(C(F)(F)F)c1`, the growth was 52.6%.

As for `Cc1nc2nc(C(F)(F)F)[nH]c2nc1C`, the growth is 98.8%.

As to `O=C(NCc1ccccc1)Nc1ccccc1CNc1nc(Nc2ccc(OCCN3CCCC3)cc2)ncc1Cl`, the growth is 62.4%.

`CC(C)c1ccc(NC(=O)Nc2ccc(NC(=O)CCCC(=O)NOCc3ccccc3)cc2)cc1`: the growth was 17.9%.

In the case of `CCOC(=O)c1c(NC(=O)C2CCCCC2C(=O)O)sc2c1CCCC2` (stereo not given), the growth is 102%.

Consider `CC(=O)Nc1ccc(S(=O)(=O)Cl)cc1`, for which the growth is 103%.

As for `O=C(CSc1nnc2n1S(=O)(=O)c1ccccc1N2c1ccccc1)Nc1nc2ccc(F)cc2s1`, the growth is 106%.

As for `CCCC1CCC(O)(C(C)(O)C(=O)NC2C(=O)N3NCCCC3C(=O)N(O)C(C)C(=O)N3NCCCC3C(=O)N3NCC(O)CC3C(=O)NC(C)C(=O)OC2C(C)C)OC1CC` (stereo not given), the growth was -91.3% (active).

As to `Cc1nn(-c2nc3ccccc3[nH]2)c2c1C(c1ccc(OCc3ccc(F)cc3)cc1)CC(=O)N2` (stereo not given), the growth is 75.8%.

With `COc1ccccc1C(=O)/C=C/c1cc2cccc(OC)c2[nH]c1=O`, the growth was -10.5% (active).

For `O=C1C(=O)c2ccccc2C(O)=C1CCCc1ccc(C2CCCC2)cc1`, the growth was 20.6%.

With `O=C(Nc1ccc(Nc2ccncc2)cc1)c1ccc(Nc2ccnc3ccc([N+](=O)[O-])cc23)cc1[N+](=O)[O-]`, the growth is 88.8%.

For `COC(=O)c1cccc(NC(=O)c2ccc(-c3cccc(N)c3)o2)c1`, the growth is 99.9%.

In the case of `OCc1ncc(-c2ccccc2)s1`, the growth is 91.1%.

`COC(=O)[C@H](NC(=O)C1(C)CCC[C@]2(C)[C@H]3C[C@H]4C(C(C)C)=C[C@]3(CC[C@@H]12)[C@@H]1C(=O)CCC(=O)[C@@H]14)C(C)C` (stereo not given in full): the growth was 103%.

As for `CC(C)(C(=O)c1cccnc1)c1cccnc1`, the growth was 99.5% and 126%.

In the case of `Nc1c(C(=O)Nc2cccc(Br)c2)sc2nc3c(cc12)C(O)CCC3` (stereo not given), the growth is -2.37% (active).

For the compound `CC1(C)Cc2c(sc3ncn4nc(-c5ccc(O)cc5)nc4c23)CO1`, the growth is 62.1%.
